Reference: paper PMC4336329 (PLoS ONE, 2015)
In all, about 310,000 compounds went through this assay and about 14,000 (4.5%) showed an effect of 50% or more. Effects have a minus sign here. This is one part of a sample in which strong results are shown more often than they occur.

The molecules below were run against human ether-à-go-go-related gene (hERG) potassium channel (human, UniProt Q12809) (assay: primary screen, population patch clamp on CHO cells stably expressing hERG; higher = less effect of the substance).
human ether-à-go-go-related gene (hERG) potassium channel, sequence (Q12809 whole entry, looked up): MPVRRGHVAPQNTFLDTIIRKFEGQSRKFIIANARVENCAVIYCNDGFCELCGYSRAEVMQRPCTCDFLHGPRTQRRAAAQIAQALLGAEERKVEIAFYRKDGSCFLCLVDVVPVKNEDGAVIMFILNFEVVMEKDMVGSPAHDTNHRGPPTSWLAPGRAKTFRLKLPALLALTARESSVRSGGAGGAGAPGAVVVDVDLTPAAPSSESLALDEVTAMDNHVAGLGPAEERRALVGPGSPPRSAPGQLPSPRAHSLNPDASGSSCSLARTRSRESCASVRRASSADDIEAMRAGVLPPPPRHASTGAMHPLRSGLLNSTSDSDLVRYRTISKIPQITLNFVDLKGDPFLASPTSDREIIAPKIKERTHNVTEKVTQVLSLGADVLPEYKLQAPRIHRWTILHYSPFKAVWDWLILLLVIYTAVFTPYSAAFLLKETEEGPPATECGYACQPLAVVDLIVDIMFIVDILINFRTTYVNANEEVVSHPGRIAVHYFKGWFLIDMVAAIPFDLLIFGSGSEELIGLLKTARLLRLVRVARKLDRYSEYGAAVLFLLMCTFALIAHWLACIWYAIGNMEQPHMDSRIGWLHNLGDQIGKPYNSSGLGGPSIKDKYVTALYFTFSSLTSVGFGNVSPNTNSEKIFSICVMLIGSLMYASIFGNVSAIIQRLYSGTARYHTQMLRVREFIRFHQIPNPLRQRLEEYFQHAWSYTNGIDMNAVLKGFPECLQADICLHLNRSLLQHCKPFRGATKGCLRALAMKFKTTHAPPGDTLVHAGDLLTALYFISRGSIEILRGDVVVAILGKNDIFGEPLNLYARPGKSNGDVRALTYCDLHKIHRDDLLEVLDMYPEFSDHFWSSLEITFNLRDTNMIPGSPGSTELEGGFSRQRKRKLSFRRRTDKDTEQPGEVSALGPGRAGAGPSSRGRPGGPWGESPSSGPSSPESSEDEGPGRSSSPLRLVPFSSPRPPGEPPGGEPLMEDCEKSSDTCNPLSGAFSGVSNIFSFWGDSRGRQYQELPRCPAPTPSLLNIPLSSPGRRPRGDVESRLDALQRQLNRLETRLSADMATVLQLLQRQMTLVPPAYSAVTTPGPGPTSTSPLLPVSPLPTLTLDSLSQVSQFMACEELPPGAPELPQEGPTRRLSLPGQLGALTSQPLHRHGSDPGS
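Note: peak tail current of the secondary pulse compared with the same well before compound.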

| Compound | hERG current change (%, negative = inhibition) at 10uM [%] |
| --- | --- |
| CC1CCCCN1S(=O)(=O)c1ccc2[nH]c(=O)cc(C(=O)NCCCN3CCCCCC3)c2c1 (centres unmarked) | 17 |
| CCOc1ccccc1C(=O)NC1CC2CCCC(C1)N2Cc1ccccc1 (centres unmarked) | -54.5 |
| Cc1ccc(S(=O)(=O)N2CCCC(C(=O)NCCC3=CCCCC3)C2)cc1 (centres unmarked) | -4.03 |
| CC1CCN(CCOCCOc2ccccc2-c2ccccc2)CC1 | -57.2 |
| CC(=O)Nc1ccc(C(=O)OCC(=O)Nc2ccc([N+](=O)[O-])cc2C(F)(F)F)cc1 | 7.22 |
| O=C(NCc1ccccc1)C1CCCN(c2cnccn2)C1 (centres unmarked) | -28.9 |
| CC1CCN(CCCCOc2ccccc2Br)CC1 | -48.9 |
| Cc1c(C(=O)Nc2ccc(Cl)cc2)c2ccccn2c1CCc1ccncc1 | -5.68 |
| CSc1cccc(NC(=O)CN(C2CCCCC2)S(C)(=O)=O)c1 | -7.59 |
| OC1(Cc2cc(-c3ccccc3)no2)CCN(CCCc2ccccc2)CC1 | -77 |
| Cc1c(NC(=O)Cc2ccccc2)cccc1C(=O)NN1C(=O)c2ccccc2C1=O | -10.2 |
| Cc1ccc(S(=O)(=O)N2CC(=O)NC(=O)C2)cc1 | 6.07 |
| COc1ccc(OC)c(CCNC(=O)c2ccc3c(=O)[nH]c4c(C(=O)NC(C)C)sc(=S)n4c3c2)c1 | 21.2 |
| CCN(CC)CCCn1c(=S)[nH]c2ccc(Cl)cc2c1=O | -63.7 |
| Cc1cccc(C)c1OCCN1CCOCC1.O=C(O)C(=O)O | -0.56 |
| CC1CCCN(c2c3c(nc4ccccc24)CCCC3)C1 (centres unmarked) | -65.2 |
| O=C(CCc1nnc(Cc2cccc(C(F)(F)F)c2)o1)NC1CC1 | 32.2 |
| O=C(CCC(=O)N1CCCC1)Nc1ccc([N+](=O)[O-])cc1 | -1.25 |
| CCC(C)NCCOCCOc1ccc(Cl)c(C)c1C.O=C(O)C(=O)O (centres unmarked) | -31.7 |
| CCCC[C@@H](CNC)NC[C@H](Cc1ccc(O)cc1)NCCc1ccc(OCC)cc1 | -53.7 |
| CC[C@H]1C2C[C@H]3[C@@H]4N(C)c5ccccc5C45C[C@H](C2[C@H]5O)N3[C@@H]1O (some centres unmarked) | -43.8 |
| O=C(O)c1cccc(S(=O)(=O)N2CCC(n3nnc4cc(C(F)(F)F)ccc43)CC2)c1 | 20.7 |
| CC(C)C(CCNCc1ccccn1)c1ccc(Cl)cc1 (centres unmarked) | -41.6 |

| Compound | hERG current change (%, negative = inhibition) at 10uM [%] |
| --- | --- |
| Cc1cccc(C)c1OCc1cc(C(=O)N(Cc2nccn2C)C(C)C)no1 | -5.91 |
| CN(C)N1C(N)=C(C#N)C(c2cccnc2)C2=C1CCCC2=O (centres unmarked) | -9.73 |
| O=C(CN(Cc1ccccc1)C(=O)c1ccc2c(c1)OCCO2)NCc1ccc2c(c1)OCO2 | -59 |
| COc1cccc(/C(C)=N/Nc2ncc(Cl)cc2Cl)c1 | -10.3 |
| O=C(c1cc2cc(F)ccc2[nH]1)N1CCN(Cc2ccc3c(c2)OCO3)CC1 | -0.31 |
| O=C(CSc1ccccc1)N1CCCC(N2CCN(c3ccc(F)cc3)CC2)C1 (centres unmarked) | -75.3 |
| CC(=O)N(C)c1ccc(NC(=O)Nc2cccc3ccccc23)cc1 | -2.88 |
| Cc1nn(CC(N)=O)c(=O)c2ccccc12 | 10.6 |
| CC(C)(C)c1ccc(OCCN2CCCC2)cc1 | -20.6 |
| COc1ccc(CNS(=O)(=O)CCNC(=O)c2cccc(OC)c2)cc1 | -78.1 |
| CC1CCC(C(C)C)C(OC(=O)Cn2c(-c3ccc(F)cc3)[n+](C)c3ccccc32)C1.[Cl-] (centres unmarked) | -76.3 |
| O=C(CN1CCc2ccccc2C1)Nc1cc(S(=O)(=O)N2CCOCC2)ccc1N1CCCC1 | 0.983 |
| CC(C)C(CO)N1CCN(Cc2ccccc2)CCC1=O (centres unmarked) | 4.74 |
| CCn1cnc2cc(NCc3cccc(OC)c3O)ccc21 | -5.91 |
| Cn1cc(CN2CCCC(C(=O)Nc3ccc(-c4cccc(F)c4)cc3)C2)cn1 (centres unmarked) | -43.9 |
| CCCNS(=O)(=O)c1ccc(OCC(=O)N2CCC(C(=O)OCC)CC2)cc1 | -12.6 |
| c1ccc2nc(N3CCOCC3)c(N3CCOCC3)nc2c1 | -1.12 |
| Cc1cc(C)c2c3c(sc2n1)C(=O)N(c1ccccc1C)CC(=O)N3 | 14.6 |
| Cc1cccc2cc(-c3nc4c(C)cccn4c3NCc3ccco3)c(=O)[nH]c12 | -11.5 |
| c1ccc(CNc2ncnc3c2oc2ccccc23)nc1 | -1.56 |
| O=C(NCc1ccccc1)C(c1ccccn1)N(C(=O)c1csnn1)c1ccccc1F (centres unmarked) | -5.45 |
| Cc1ccc(OCc2cc(C(=O)NCC3COCCO3)no2)cc1C (centres unmarked) | -10 |
| O=C(CSc1nc2ccccc2c(=O)n1CCC(=O)N1CCCCC1)NCc1ccccc1 | -70.4 |

| Compound | hERG current change (%, negative = inhibition) at 10uM [%] |
| --- | --- |
| COCCn1c(=O)c2c(nc3n2CC(C)CN3CCc2ccccc2)n(C)c1=O (centres unmarked) | -56.6 |
| CCOc1ccccc1NC(=O)C(NCC1CCCCC1)c1ccccc1 (centres unmarked) | 16.9 |
| CCC(Sc1nccn1C)C(=O)Nc1ccc(Cl)cn1 (centres unmarked) | 5.78 |
| Cc1cc(=O)oc2cc(OCC(=O)Nc3ccccc3C(N)=O)c(Cl)cc12 | 18.5 |
| CN(C)CCNC(=O)c1ccccc1-c1cc2ccccc2c(=O)o1 | -54.6 |
| CC(C)(OC(=O)c1ccc(C(F)(F)F)cc1)c1cc2ccccc2c(=O)o1 | 14.6 |
| O=C(Nc1nc2n(n1)C(c1ccc(F)cc1)CC(c1ccccc1)N2)c1ccco1 (centres unmarked) | -57.4 |
| CCCCN(C)CCNC(=O)CCn1nc(-c2ccc(C)cc2)ccc1=O | -83.4 |
| Nc1cc([N+](=O)[O-])ccc1O | 6.95 |
| Cc1ccc(S(=O)(=O)N2CCN(C(=O)c3ccccc3Cc3ccccc3)CC2)c(C)c1 | 4.42 |
| O=C(CSc1nnc(-c2ccccc2O)n1Cc1ccccc1)NNC(=O)c1ccccc1O | 0.52 |
| O=C(CSc1nnc(CNC(=O)c2ccco2)o1)Nc1nc2ccccc2s1 | 16.1 |
| CCCCOc1ccc(-c2csc(N)n2)cc1[N+](=O)[O-] | 11.2 |
| Cc1ccc(-c2nnc(SCC(N)=O)n2C)cc1 | -0.685 |
| COc1ccc(-c2noc(CCC(=O)NCCCN3CCN(c4ccc(F)cc4)CC3)n2)cc1 | -67.4 |
| O=C1CN(C(=O)c2cc3ccccc3oc2=O)C(c2ccccc2)c2cc(F)ccc2N1 (centres unmarked) | -33.9 |
| CCn1c(C)nc2cc(S(N)(=O)=O)ccc21 | 21.9 |
| CCOc1ccc(C(=O)NCCC(=O)NCCCC(=O)O)cc1 | 6.08 |
| O=C(COc1ccccc1F)NC1CC1 | 0.681 |
| COc1ccc(C(=O)C2CCN(CC(=O)Nc3ccc(C)cc3)CC2)cc1 | -53.4 |
| Cc1ccccc1CSc1nnc(-c2ccco2)n1Cc1ccco1 | -75.4 |
| N#C/C=C(/N)c1ccc(Br)cc1 | 7.26 |
| Cc1cc(C)n(-c2nc(SCCN(C)C)c3c4c(sc3n2)CCCC4)n1 | -53.7 |

| Compound | hERG current change (%, negative = inhibition) at 10uM [%] |
| --- | --- |
| CCN1CCN(C(=O)CCNC(=O)Cn2ccc3ccccc3c2=O)CC1 | 13.9 |
| C[C@H]1CN=C(Nc2ccccc2)N1CCc1ccccc1 | -9.89 |
| COCCn1c(Cc2ccccc2)nnc1SCC(=O)Nc1ccccc1 | 5.83 |
| O=C(NC1CCCCCC1)c1ccc(CN2CCOCC2)cc1 | 11.3 |
| COC(=O)c1ccc(CNC(=O)C2CCC(=O)N(Cc3cccc(F)c3)C2)cc1 (centres unmarked) | -12.7 |
| CCn1nnc(NC(=O)c2cc3ccccc3o2)n1 | 4.36 |
| CN1CCN(CCC(=O)N/N=C/c2cc3c(cc2[N+](=O)[O-])OCO3)CC1 | 9.64 |
| CCn1cnc2cc(NCc3ccccc3Cl)ccc21 | -52.1 |
| COc1cc(NC(=O)c2csc(-c3ccncc3)n2)cc(C(=O)Nc2cccc(C(F)(F)F)c2)c1 | -48.7 |
| COCCNC(=O)Cn1cc(/C=C2\C(=O)NC(=O)N(c3ccccc3F)C2=O)c2ccccc21 | 17 |
| CCOC(=O)C1=C(C)NC(=O)C(C(N)=O)C12CCCCC2 (centres unmarked) | 12.4 |
| COc1ccc(-c2cc(C(=O)NCCCn3ccnc3)c3ccccc3n2)c(OC)c1 | -32 |
| N#Cc1ccc(NC(=O)CN2CCN(c3ccccn3)CC2)cc1 | -71.9 |
| C[C@H]1CCCC(=O)CCCCCc2cc(O)cc(O)c2C(=O)O1 | -0.0905 |
| COc1ccccc1N1C(=O)c2ccc(C(=O)Nc3cccc(C(C)=O)c3)cc2C1=O | 1.69 |
| C#CCOCOCC#CCN(CC)CC | 3.26 |
| COc1ccccc1C1CC(c2cccc(NS(C)(=O)=O)c2)=NN1S(=O)(=O)c1ccccc1 (centres unmarked) | 3.08 |
| CCC1CCc2sc(C(=O)NCC3CCCO3)cc2C1 (centres unmarked) | -12.1 |
| O=c1cc(-c2ccncc2)oc2c1ccc1ccccc12 | -4.57 |
| CCn1c(/C=C/N(C(C)=O)c2ccccc2)[n+](CCCS(=O)(=O)[O-])c2cc(Cl)c(Cl)cc21 | 19.9 |
| O=C(COc1ccc([N+](=O)[O-])cc1)NCc1ccccc1 | -38.9 |
| COC(=O)c1ccc(Nc2cc(C)nc3ccc(C)cc23)cc1.Cl | -55.6 |
| Cc1cc(C=C2C(=O)c3ccccc3C2=O)c(C)n1-c1ccccc1 | 7.13 |
